Holding throughout (test): NCI-60 one-dose screen, 48 h (100 = growth as untreated, 0 = no growth, -100 = all killed)
One experiment deals with SK-MEL-2 melanoma. The note with it: 10 µM.
The test system of a further experiment is EKVX NSCLC. The following applies: 10 µM.
A further experiment relates to SN12C renal. The note with it: 10 µM.
The next experiment relates to UO-31 renal. The following applies: 10 µM.
The test system of another experiment is TK-10 renal. The following applies: 10 µM unless noted.
Another experiment concerns ACHN renal. The following applies: 10 µM.
In a further experiment the test system is CAKI-1 renal. The following applies: 10 µM.
For another experiment, the system named is HL-60(TB) leukemia. The note with it: 10 µM.
For a further experiment, the system named is CCRF-CEM leukemia. The following applies: 10 µM.
In the next experiment the test system is A498 renal. The following applies: 10 µM.

Where “and” joins values, the source holds several entries; their conditions need not be identical. Identical values can stand only once. This is part of a sample that, as a whole, favours compounds with a hit. Of some 83,000 tested, about 20% had one in any assay.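 Interpretation: 100, growth as untreated; towards 0, rising growth inhibition; 0, no net growth; 0 to -100, cell death. Compounds scoring below 10 were considered active.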 Calls of active or inactive are those of the source.

The source of these data is PubChem BioAssay (NCI).

Consider `COc1cc([C@@H]2c3cc4c(c(O)c3C[C@H]3COC(=O)[C@@H]32)OCO4)cc(OC)c1OC`, for which the growth in the experiment with SK-MEL-2 melanoma was -25.1% (active); in the experiment on EKVX NSCLC it was 44.2% (inactive); in the experiment with SN12C renal it was 31.8% (inactive); in the experiment with UO-31 renal it was 32.7% (inactive); in the experiment on TK-10 renal it was 38.8% (inactive); with ACHN renal, 33.8% (inactive). Further, the growth was 20.3% (inactive) with CAKI-1 renal, -33.5% (active) with HL-60(TB) leukemia and -5.4% (active) with CCRF-CEM leukemia.

As to `O=C1C=Cc2ccccc2C1=O`, the growth with SK-MEL-2 melanoma is 55.3% (inactive); with EKVX NSCLC, 82.6% (inactive); in the experiment with SN12C renal, 92.1% (inactive); in the experiment on UO-31 renal it was 50.3% (inactive); in the experiment with TK-10 renal, 87.9% (inactive); in the experiment on ACHN renal it was 46.5% (inactive). The growth with CAKI-1 renal was 86.2% (inactive); in the experiment with HL-60(TB) leukemia, 87.3% (inactive); in the experiment on CCRF-CEM leukemia, 74.1% (inactive).

For the molecule `[O-][n+]1ccccc1S`, the growth in the experiment on SK-MEL-2 melanoma is 41.2% (inactive); in the experiment with EKVX NSCLC it was 72.7% (inactive); in the experiment on SN12C renal it was 58.7% (inactive); in the experiment on UO-31 renal it was 62% (inactive); in the experiment on TK-10 renal, 37.2% (inactive); in the experiment with ACHN renal, 32.2% (inactive). In addition, the growth is 37.9% (inactive) in the experiment with CAKI-1 renal, 109% (inactive) with HL-60(TB) leukemia and 8.62% (active) with CCRF-CEM leukemia.

With `O=[N+]([O-])/C=C\c1ccc2c(c1)OCO2`, the growth with SK-MEL-2 melanoma is 115% (inactive); with EKVX NSCLC it was 96.9% (inactive); in the experiment with SN12C renal, 94.2% (inactive); in the experiment with UO-31 renal, 64.5% (inactive); in the experiment on TK-10 renal, 87.1% (inactive); in the experiment with ACHN renal, 90.4% (inactive). Moreover, the growth in the experiment with CAKI-1 renal is 86.6% (inactive); with HL-60(TB) leukemia, 106% (inactive); in the experiment on CCRF-CEM leukemia it was 92.5% (inactive).

`CC/C(=C/c1ccc(OC)cc1)[N+](=O)[O-]`: the growth in the experiment on SK-MEL-2 melanoma was 27% (inactive); with EKVX NSCLC, 78% (inactive); with SN12C renal, -43.7% (active); with UO-31 renal it was -61.6% (active); with TK-10 renal it was -9.47% (active); with ACHN renal, -43% (active). Moreover, the growth is 1.94% (active) in the experiment with CAKI-1 renal, -1.61% (active) in the experiment with HL-60(TB) leukemia and -9.4% (active) with CCRF-CEM leukemia.

Take `O=[N+]([O-])/C=C/c1ccc(Cl)cc1[N+](=O)[O-]`: the growth with SK-MEL-2 melanoma was 102% (inactive); in the experiment with EKVX NSCLC, 81.8% (inactive); in the experiment with SN12C renal it was 63.2% (inactive); in the experiment on UO-31 renal it was -45.7% (active); in the experiment on TK-10 renal, 75.3% (inactive); with ACHN renal, 30.3% (inactive). For the same molecule, the growth is 47.7% (inactive) in the experiment on CAKI-1 renal, 33.9% (inactive) in the experiment with HL-60(TB) leukemia and 8.23% (active) in the experiment on CCRF-CEM leukemia.

For the molecule `ClCc1ccc2ccccc2n1`, the growth with SK-MEL-2 melanoma was 99.4% (inactive); in the experiment on EKVX NSCLC, 93.2% (inactive); in the experiment with SN12C renal, 86% (inactive); in the experiment on UO-31 renal it was 89.8% (inactive); in the experiment with TK-10 renal it was 113% (inactive); in the experiment on ACHN renal it was 96.8% (inactive). For the same molecule, the growth is 58.5% (inactive) in the experiment on CAKI-1 renal, 66.3% (inactive) in the experiment with HL-60(TB) leukemia and 103% (inactive) in the experiment on CCRF-CEM leukemia.

For the molecule `S=C=NCCc1ccccc1`, the growth is 104% (inactive) in the experiment with SK-MEL-2 melanoma; 127% (inactive) in the experiment with EKVX NSCLC; 68.4% (inactive) in the experiment with SN12C renal; 51.3% (inactive) in the experiment on UO-31 renal; 78.9% (inactive) in the experiment on TK-10 renal; 72% (inactive) in the experiment on ACHN renal. The growth in the experiment with CAKI-1 renal was 69.4% (inactive); in the experiment with HL-60(TB) leukemia, 9.55% (active); with CCRF-CEM leukemia, 16.7% (inactive).

For the molecule `COc1cc(/C=C(/C)[N+](=O)[O-])ccc1O`, the growth in the experiment on SK-MEL-2 melanoma is 19.6% (inactive) and 72.1% (inactive); in the experiment on EKVX NSCLC, 84.6% (inactive); with SN12C renal, 27.5% (inactive) and 23.2% (inactive); in the experiment with UO-31 renal, -10.8% (active) and -16.8% (active); with TK-10 renal it was -21.2% (active) and 61.7% (inactive); with ACHN renal it was -39.8% (active) and 16.4% (inactive). The growth in the experiment with CAKI-1 renal is -0.672% (active); in the experiment with HL-60(TB) leukemia it was -17.3% (active) and -34.3% (active); in the experiment with CCRF-CEM leukemia, -35% (active).

Take `CC(Cc1ccc2c(c1)OCO2)NN` (configuration not stated): the growth with SK-MEL-2 melanoma was 101% (inactive); in the experiment with EKVX NSCLC, 84.2% (inactive); with SN12C renal, 102% (inactive); with UO-31 renal it was 96.7% (inactive); with TK-10 renal, 93% (inactive); with ACHN renal it was 98.7% (inactive). For the same molecule, the figures for the growth in the experiment on HL-60(TB) leukemia and in the experiment on CCRF-CEM leukemia were 81.8% (inactive) and 84.1% (inactive), respectively.

In the case of `CCOP(=O)(OCC)C(O)c1ccccc1Cl` (configuration not stated), the growth in the experiment with SK-MEL-2 melanoma is 93% (inactive); with SN12C renal, 106% (inactive); in the experiment with UO-31 renal it was 90.5% (inactive); with ACHN renal it was 96.8% (inactive); in the experiment on CAKI-1 renal, 101% (inactive); in the experiment with A498 renal, 103% (inactive). Further, the growth in the experiment on HL-60(TB) leukemia is 106% (inactive); with CCRF-CEM leukemia it was 93.9% (inactive).

`O=C(CCl)Nc1ccc(Cl)cc1`: the growth with EKVX NSCLC is 101% (inactive); in the experiment with SN12C renal, 35.8% (inactive); with UO-31 renal it was 79.7% (inactive); in the experiment with TK-10 renal it was 66.7% (inactive); in the experiment with ACHN renal, 62.4% (inactive); in the experiment on CAKI-1 renal, -7.72% (active). For the same molecule, the results for the growth in the experiment on A498 renal, with HL-60(TB) leukemia and in the experiment on CCRF-CEM leukemia were 113% (inactive), 66.3% (inactive) and 26.3% (inactive), respectively.

Turning to `COc1cc([N+](=O)[O-])c2ncccc2c1[N+](=O)[O-]`, the growth was 102% (inactive) with EKVX NSCLC; 71.4% (inactive) with SN12C renal; 41% (inactive) with UO-31 renal; 27.1% (inactive) in the experiment with TK-10 renal; 56.1% (inactive) in the experiment on ACHN renal; 24.8% (inactive) in the experiment with CAKI-1 renal. For the same molecule, the growth in the experiment with A498 renal was 122% (inactive); in the experiment on HL-60(TB) leukemia, 65.5% (inactive); with CCRF-CEM leukemia, 22.9% (inactive).

Regarding `Cc1ccc(NC(=O)CBr)cc1`, the growth in the experiment on SK-MEL-2 melanoma was 110% (inactive); in the experiment on SN12C renal it was 95.7% (inactive); in the experiment on UO-31 renal it was 86.1% (inactive); with TK-10 renal it was 110% (inactive); in the experiment on ACHN renal it was 108% (inactive); in the experiment on CAKI-1 renal, 104% (inactive). Moreover, the growth in the experiment with A498 renal is 99.3% (inactive); with CCRF-CEM leukemia, 23.8% (inactive).

Regarding `COC12c3c(C)cc(O)c4c(=O)occ(c34)C(=O)C1C13COC(=O)c4c(O)cc(C)c(c41)C(=O)C2C3OC(C)=O` (configuration not stated), the growth with SK-MEL-2 melanoma is 81.5% (inactive); in the experiment on SN12C renal it was 102% (inactive); with UO-31 renal, 91.5% (inactive); with TK-10 renal it was 110% (inactive); in the experiment with ACHN renal, 100% (inactive); in the experiment on CAKI-1 renal, 156% (inactive). The values for the growth in the experiment on A498 renal, in the experiment on HL-60(TB) leukemia and in the experiment with CCRF-CEM leukemia were 114% (inactive), 100% (inactive) and 96.2% (inactive), respectively.

With `COC1CC2C=C(C)/C=C/C=C/C(=O)NC(c3ccccc3)C/C=C/CCC(O)CC(=O)C2=C1O` (configuration not stated), the growth in the experiment with SK-MEL-2 melanoma was -89.8% (active); in the experiment on SN12C renal, -84.9% (active); in the experiment with UO-31 renal, -95.7% (active); in the experiment with TK-10 renal it was -59.9% (active); in the experiment with ACHN renal, -93.3% (active); in the experiment with CAKI-1 renal it was -88% (active). In addition, the growth with HL-60(TB) leukemia is -5.27% (active).

As to `N#CCc1ccccc1`, the growth with SK-MEL-2 melanoma is 99.9% (inactive); with SN12C renal, 99.6% (inactive); in the experiment with UO-31 renal, 93% (inactive); in the experiment on TK-10 renal, 108% (inactive); in the experiment with ACHN renal, 108% (inactive); with CAKI-1 renal, 104% (inactive). Further, the growth is 105% (inactive) in the experiment on HL-60(TB) leukemia and 97.3% (inactive) with CCRF-CEM leukemia.
